Compound activity: PubChem BioAssay, National Center for Advancing Translational Sciences (NCATS)
Most compounds without a hit are left out; they make up all but 11% or so of the library.
G9a inh: inhibitors of human histone lysine methyltransferase G9a; Q96KQ7; Potency, µM (series often up to 102 µM), inactives show at the highest dose activity, negative = inhibition, usual class: inhibitors; G9a H3K9 monomethylation, AlphaScreen, 2 h; hit rate 8.8% among 350,000; also: % is scaled to controls: 0 for no effect and ±100 for the full control effect; nearly all actives have a fitted effect of over 75% in size
Target sequence (Q96KQ7 913-1193 limits assumed): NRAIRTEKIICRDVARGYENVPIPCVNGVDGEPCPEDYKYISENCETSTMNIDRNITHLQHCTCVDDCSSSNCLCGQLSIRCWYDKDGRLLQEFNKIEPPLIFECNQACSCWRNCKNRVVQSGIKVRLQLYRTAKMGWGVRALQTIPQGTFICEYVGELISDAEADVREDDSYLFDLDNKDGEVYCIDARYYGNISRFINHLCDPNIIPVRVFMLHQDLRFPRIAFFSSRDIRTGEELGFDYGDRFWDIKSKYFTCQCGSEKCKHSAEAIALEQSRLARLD
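Step 1: enzyme (final 20 nM) with compound, 15 min RT. Step 2: substrate peptide 500 nM and SAM 20 uM, 2 h RT. Step 3: anti-H3K9me1 antibody and AlphaScreen beads, 10 min, then plate read.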
BAZ2B block: inhibitors of human BAZ2B bromodomain | Potency, µM (top dose mostly 114 µM), inactives show top-dose activity change, negative = inhibition, hits mostly inhibitors | hit rate 4.4% among 360,000 | AlphaScreen BAZ2B-H3K14Ac peptide displacement; also: % is scaled to controls: 0 for no effect and ±100 for the full control effect; nearly all actives have a fitted effect of over 60% in size
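BAZ2B (50 nM) with biotin-H3(5-23)K14Ac peptide (50 nM) in PBS pH 7.4, 0.01% Tween-20, preformed 30 min, then compound 30 min at room temperature; top concentration 110uM. AlphaScreen streptavidin donor/nickel chelate acceptor beads (10 ug/mL final), 20 min dark, signal read.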
L3MBTL1 block: L3MBTL1 (human) inhibition. Q9Y468. AlphaScreen L3MBTL1–H3K9me1 peptide binding. Potency, µM (highest dose often 57.1 µM), for inactives: at the top dose activity, negative = inhibition, usual class: inhibitors. hit rate 0.66% among 230,000; also: % is scaled to controls: 0 for no effect and ±100 for the full control effect; nearly all actives have a fitted effect of over 60% in size
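First, the protein-peptide complex forms for 30 min at room temperature (L3MBTL1 50 nM, biotinylated H3K9me1 peptide 75 nM). Next, compounds are pin-transferred and incubated 30 min. Finally, AlphaScreen beads are added and read after 30 min.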
JMJD2A Tudor: inhibitors of human JMJD2A Tudor domain | O75164 | AlphaScreen JMJD2A-Tudor / H3K4me3 peptide binding | Potency, µM (highest dose often 114 µM), inactives show top-dose activity change, negative = inhibition, most hits filed as inhibitors | hit rate 4.4% among 390,000 | AID 504339; also: % is scaled to controls: 0 for no effect and ±100 for the full control effect; nearly all actives have a fitted effect of over 50% in size
HP1b chromo inh: inhibitors of HP1-beta chromodomain binding to methylated histone tails; P83916; AlphaScreen HP1-beta / biotin-H3K9me3 peptide binding; Potency, µM (series often up to 114 µM), inactives show top-dose activity change, negative = inhibition, hits mostly inhibitors; hit rate 0.56% among 390,000; also: nearly all actives have a fitted effect of over 70% in size
Target sequence (P83916 whole entry, looked up): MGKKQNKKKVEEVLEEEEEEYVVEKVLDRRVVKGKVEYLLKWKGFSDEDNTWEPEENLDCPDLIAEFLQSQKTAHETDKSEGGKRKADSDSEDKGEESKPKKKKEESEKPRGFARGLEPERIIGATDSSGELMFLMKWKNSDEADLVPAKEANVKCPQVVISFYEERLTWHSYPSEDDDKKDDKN
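HP1-beta protein (50 nM final) preincubated 30 min at room temperature with biotinylated H3(1-18)K9me3 peptide (50 nM) in PBS pH 7.4, 0.01% Tween-20, then compound added for 30 min. AlphaScreen streptavidin donor/nickel chelate acceptor beads (10 ug/mL final), 30 min dark, luminescence read.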
Starred values were filed as active, the others as inactive; ? = inconclusive; . = not tested or not shown; [ ] = dose if it differs, or a comment. Calls follow the shape of the dose curve; as a rule, active = well fitted inhibition curve with a large enough effect; inconclusive = small, poorly fitted or top-dose-only effect; inactive = no such curve, though single readings can be large or run the other way. Potency is read from the fitted curve at half-maximal effect.

SMILES	G9a inh	BAZ2B block	L3MBTL1 block	JMJD2A Tudor	HP1b chromo inh
CCOc1cc(CNC(=O)c2ccc(Cn3c(=O)c4cccn4c4cccnc43)cc2)ccc1OC	-2.3%[59 µM]	-12.3%	.	-16.5%	1.9%
CC(C)c1ccc(C(N)=S)cc1	50.1µM*	?	-2.0%	-8.7%	-5.8%
CCOc1ccc(NC(=O)Cn2nnc(C(=O)NCCc3ccccc3)c2N)cc1	-2.7%[59 µM]	.	.	-10.3%	52.5%
Oc1ccc(N=Cc2ccc(OCc3ccccc3)cc2)cc1	2.51µM*	?	?	?	?
CC1CCCCN1S(=O)(=O)c1ccc([N+](=O)[O-])cc1 (centres undefined)	.	-3.1%	8.7%	-18.4%	8.8%
CC(=O)Nc1ccc(NC(=O)CC2(CC(=O)N3CCOCC3)CCCC2)cc1	-38.8%	-3.2%	7.8%	-2.8%	12.5%
Cc1ccccc1CNC(=O)Cc1csc2ccccc12	-9.1%[59 µM]	-9.0%	.	-6.7%	29.3%
COc1ccc2[nH]c(O)c(N=NC(=O)c3ccc(NS(=O)(=O)c4cccs4)cc3)c2c1	-2.9%[12.7 µM]	50.1µM*	-29.7%	?	23.9%
COC(=O)c1ccc(CC(=O)c2nc3ccccc3s2)cc1	10.8%[59 µM]	-3.5%	6.3%	?	-4.6%
CN(Cc1ccccc1)c1nc(-c2cccc([N+](=O)[O-])c2)nc2ccccc12	4.1%[59 µM]	-24.3%	4.2%	31.6µM*	-8.2%
COc1cc(/C=N/Nc2nc3ccccc3[nH]2)ccc1O	-2.4%[59 µM]	?	-13.5%	-28.9%	8.9%
CC(=O)N1CC[n+]2c(-c3ccc(Cl)cc3Cl)csc21	12.6µM*	?	-2.9%	-32.5%	28.0%
O=C(Nc1c2c(nn1-c1ccc(F)cc1)CS(=O)C2)c1ccc2c(c1)OCO2 (centres undefined)	.	-3.1%	.	89.1µM*	2.2%
CC1=CC(C)(C)Nc2ccc(OC(=O)C(Cc3ccccc3)N3C(=O)c4ccccc4C3=O)cc21 (centres undefined)	?	?	-20.3%	?	?
Nc1c(C(=O)Nc2cccc(Cl)c2Cl)sc2nc(-c3cccnc3)ccc12	89.1µM*	-2.3%	-5.2%	-12.1%	63.8%
CN(C)c1ccc(/C=N/NC(=O)C(O)(c2ccccc2)c2ccccc2)o1	7.94µM*	-25.5%	-2.1%	?	0.5%
CC1CCc2[nH]c3ccc(C(=O)N(C)CC(=O)Nc4ccccc4Br)cc3c2C1 (centres undefined)	44.7µM*	?	?	?	-37.6%
CCn1c(SC)nnc1-c1c[nH]c2ccccc12	-47.4%	-4.2%	.	-11.1%	25.6%
COc1ccc(C(=O)O)cc1NC(=S)NC(=O)c1ccc(-c2ccc(Cl)cc2)o1	44.7µM*	?	.	?	-21.3%
O=C(/C=C/c1cccnc1)c1ccccc1O	35.5µM*	-26.2%	.	0.0%	38.4%
c1ccc(Cc2nnc3sc(C4COc5ccccc5O4)nn23)cc1 (centres undefined)	10µM*	3.9%	-12.2%	-22.8%	-33.2%
C/C(CC(=O)NC1CCCCCC1)=N\NC(=O)c1cnccn1	?	-4.3%	6.4%	2.24µM*	12.3%
Cc1nnsc1C(=O)Oc1ccccc1Cl	?	1.8%	.	15.6%	68.3%
Cc1cc(-n2nc3ccccc3n2)c(O)c([N+](=O)[O-])c1	79.4µM*	-35.4%	-6.2%	-29.4%	-7.5%
N#Cc1nc(-c2ccco2)oc1N1CCCC1	25.3%[2.33 µM]	2.8%	.	-19.2%	0.8%
SMILES	G9a inh	BAZ2B block	L3MBTL1 block	JMJD2A Tudor	HP1b chromo inh
CCn1c(=O)c(C(=O)Nc2ccc(C(C)=O)cc2)nc2ccccc21	3.5%[59 µM]	3.9%	.	-4.1%	27.2%
CN(Cc1cn(C)nc1-c1cccc(Cl)c1)Cc1nccn1C	-118.0%[59 µM]	?	-10.6%	-17.3%	16.3%
COC(=O)c1ccccc1CSc1nsc(C)c1C#N	15.8µM*	87.3%	.	83.6%	47.9%
CCOc1cc(/C=C(/NC(C)=O)C(=O)O)cc(Cl)c1OCc1cccc(Br)c1	-10.0%[12.7 µM]	50.1µM*	0.7%	?	2.9%[57 µM]
CCOC(=O)Nc1ccc2c(CN3CCC(C(=O)OC)CC3)cc(=O)oc2c1	-28.7%	-2.5%	.	-3.0%	35.1%
O=C(CN1C(=O)COc2ccc(Cl)cc21)NC1CC1	.	-3.0%	.	-6.7%	31.9%
